Compound activity deposited in PubChem by National Center for Advancing Translational Sciences (NCATS).
Rows were chosen to be rich in hits. Some 3% of all compounds tested hit in one or more screens of this group.
KDM5B inhibitor = KDM5B demethylase inhibition. Potency, µM (top dose mostly 57.7 µM), hits mostly inhibitors. AID 1347165. KDM5B demethylase, FDH-coupled NADH fluorescence (FDH is formaldehyde dehydrogenase). 220,000 tested, 2.6% active; further: potency means the concentration at half of the fitted maximal effect; 0% is about no effect; nearly all actives have a fitted effect of over 70% in size
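KDM5BΔAP (200 nM final) in 50 mM HEPES pH 7.5, 0.01% Tween-20 was preincubated 10 min at RT with compound over a concentration range. Substrate mix (H3K4me3 12.5 µM, α-KG 25 µM, Fe²⁺, ascorbate, NAD⁺, FDH) was added, and NADH fluorescence change over 30 min gave dose-response curves.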
SNCA viab count = cell viability loss counter-screen | Potency, µM (highest dose often 57.1 µM), inactives show top-dose activity change, negative = cytotoxicity, hits mostly cytotoxic | 150,000 tested, 0.12% active | HEK-293-SNCA-luc viability, GF-AFC fluorescence, 24 h;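 further: potency means the concentration at half of the fitted maximal effect; 0% = DMSO-treated cells and -100% = medium-only wells without cells; nearly all actives have a fitted effect of over 30% in size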
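HEK-293-SNCA-luc cells (1500/well) plated 24 h, then exposed 24 h to a dilution series; GF-AFC added 30 min at 37C, fluorescence 405/540 nm; normalised to medium-only and DMSO wells, Hill fit.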
IP6K1 inhibitor = inhibitors of human IP6K1; Q92551; IP6K1 kinase, ADP-Glo luminescence, 2 h; hits give low values; activity change, % (series mostly up to about 58 µM); 140,000 tested, 0.81% active; in the data active means activity change below about -25%; further: on the % scale 0 is the no-effect control and ±100 the full control effect
Target sequence (Q92551 whole entry, looked up): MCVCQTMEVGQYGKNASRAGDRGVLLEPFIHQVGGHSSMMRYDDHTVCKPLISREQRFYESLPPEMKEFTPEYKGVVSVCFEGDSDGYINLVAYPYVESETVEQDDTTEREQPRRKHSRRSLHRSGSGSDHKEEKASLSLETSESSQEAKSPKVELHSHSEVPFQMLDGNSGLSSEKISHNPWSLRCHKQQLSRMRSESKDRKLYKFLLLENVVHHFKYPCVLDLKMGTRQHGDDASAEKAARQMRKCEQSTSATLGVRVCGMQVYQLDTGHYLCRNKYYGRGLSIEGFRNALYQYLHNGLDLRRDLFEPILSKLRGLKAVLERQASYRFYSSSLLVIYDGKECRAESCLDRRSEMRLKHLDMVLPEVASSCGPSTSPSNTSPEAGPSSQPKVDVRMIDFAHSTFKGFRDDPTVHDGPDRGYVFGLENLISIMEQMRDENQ
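ADP-Glo luminescence measures ADP made by human IP6K1 during a 2 h RT reaction with ATP/IP6 (mix at 1.3 mM/130 uM); top library doses 57.5 and 19.1 uM final.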
SNCA expr inh = inhibitors of alpha-synuclein (SNCA) gene expression; HEK-293 SNCA-luciferase knock-in, luminescence, 24 h; Potency, µM (titrated, usually from 57.2 µM), without a hit: top-dose activity change, negative = inhibition, most hits filed as inhibitors; 140,000 tested, 0.17% active; AID 1671194;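 further: potency means the concentration at half of the fitted maximal effect; plate controls were DMSO cells for no effect and cell-free wells for full effect; nearly all actives have a fitted effect of over 45% in size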
Numbers without * were called inactive; i = inactive; ? = inconclusive; · = no result shown; + = active, no number; [ ] = another dose, or the depositor's remark. Unless noted, the call rests on the fitted dose curve; in most records, active means well fitted curve in the direction sought with a large enough effect; inconclusive means small, poorly fitted or top-dose-only effect, or another doubt; inactive means no such curve, though single readings can be large; an effect the other way counts as inactive or inconclusive.

SMILES | KDM5B inhibitor | SNCA viab count | IP6K1 inhibitor | SNCA expr inh
Cc1cc(-c2cc3[nH]ccc3c(C(=O)NCc3c(C)cc(C)[nH]c3=O)n2)ccn1 | 11µM* | -16%[87.6 µM] | 0 | 45%[87.6 µM]
O=C1CCN(C(=O)c2cccs2)[C@@H]2c3ccccc3OC[C@@H]2CN1CCO | · | · | 14 | ·
CSc1cccc(NC(=O)c2cc3c(N4CCSCC4)nc(C)cn3n2)c1 | 25µM* | -5% | -2 | -6%
CC(=O)N1CCC(N2CC[C@@H](CO)N(C)c3ncccc3C2)CC1 | 35µM* | 5%[87.6 µM] | 4 | 1%[87.6 µM]
CCC(C)NC(=O)c1ccc(-c2ccc(N3CCSCC3)nc2)cc1 (stereo not given) | ? | 0% | 1 | 10%
CCNC(=O)OC1CCN(C(=O)c2cc3ccccc3s2)CC(=O)N(C)c2ccccc21 (stereo not given) | · | · | -8 | ·
CC1(CCCCc2ccccc2)COc2ccc(C(=O)NC3CCC(O)CC3)cc2N1 (stereo not given) | 40µM* | -6%[87.6 µM] | 8 | ?
COc1ccc(C(=O)NCc2nnc3cc(-c4nc(C)no4)ccn23)cc1F | 7.9µM* | -4% | 22 | ?
COC(=O)CNC(=O)c1cc(C(C)(C)C)nc2c1cnn2C | 89µM* | -2% | -1 | 10%
COc1ncccc1N1CC2(COCC(=O)N(Cc3cccc(OC(F)(F)F)c3)C2)C1 | 7.1µM* | -5%[87.6 µM] | 1 | -3%[87.6 µM]
Cc1nn(CC(=O)N2CCCCCC2)c(=O)c2nc(-c3ccccc3)sc12 | 32µM* | -5% | 1 | 10%
CC(NCc1ccccc1)C(=O)O (stereo not given) | i | · | · | ·
O=C(NCCCn1ccnc1)c1ccc2nc(-c3ccc(F)cc3)cn2c1 | 32µM* | 1% | -2 | 163%
Cn1ccnc1C(NCC(O)COCc1cccs1)c1ccccc1 (stereo not given) | i | · | · | ·
O=C(Cc1ccc2c(c1)OCO2)N(Cc1ccncc1)Cc1cccc(OCCc2ccc(F)cc2)c1 | ? | -18% | 24 | ?
O=C1N[C@H](CC(=O)N2CCN(c3ccc(C(F)(F)F)cn3)CC2)C(=O)Nc2ccccc21 | 22µM* | 2% | 6 | ?
COCC1CN(C2CCC2)CC12CCN(Cc1cccc(OC)c1OC)CC2 (stereo not given) | ? | -23% | 0 | -8%
Cc1ccc(-c2ccc3nnc(CNC(=O)c4ccc(C)cc4C)n3n2)cc1 | 13µM* | -6% | -2 | 18%
Cc1nn(-c2ccc(C(C)C)cc2)c(C)c1[C@@H]1C=C[C@@H](NCc2ccc(F)cc2)C1 | ? | ? | -13 | ?
CC(C)Cn1cc(/C=C2\SC(=O)N(C(C)C)C2=O)c2ccccc21 | i | · | · | ·
Cc1ccc(-c2nc(CNC(=O)C(C)CN)[nH]c2-c2ccccn2)cc1 (stereo not given) | i | 1% | 0 | -7%
COCCN1CCOc2nc(-c3cc4ccccc4o3)ncc2C1=O | ? | -5%[87.6 µM] | -6 | 8.9µM*
O=C(Nc1nnc(C2CC2)s1)c1nn(Cc2ccccc2)c(=O)c2ccccc12 | i | · | · | ·
CC(C)c1noc(-c2ccn3c(CNC(=O)c4ccc(N(C)C)cc4)nnc3c2)n1 | 22µM* | ? | -12 | -10%
O=C(NCc1nnc2cc(-c3nc(C4CC4)no3)ccn12)c1cccnc1 | 28µM* | -3% | 6 | 1%
SMILES | KDM5B inhibitor | SNCA viab count | IP6K1 inhibitor | SNCA expr inh
COc1cc(CNC(=O)c2cc(-c3cccc(N(C)C)c3)cc3ncn(C)c23)ccn1 | i | -23%[87.6 µM] | 0 | 75%[87.6 µM]
Cc1ccc2nc3c(n2c1)C(c1ccccc1OCCN(C)C)CC(=O)NC3 (stereo not given) | 32µM* | 0% | -3 | -1%
COc1ccc(OCC(O)CN2CCC(=O)N(Cc3ccccc3)Cc3cc(OC)ccc32)cc1 (stereo not given) | · | · | 9 | ·
NC(Cc1ccccc1)C(=O)N1CCN(c2ccccn2)CC1 (stereo not given) | 22µM* | -26% | -2 | -23%
COC(=O)CNC(=O)c1nc(-c2ccccc2)c2ccccn12 | i | 4%[87.6 µM] | 16 | -7%[87.6 µM]
COc1ccc(CCC(=O)N(C)C2CCc3nnc(C)n3CC2)cc1OC (stereo not given) | i | 12% | -8 | 0%
CCCNC(=O)NC[C@@H]1C=C(C)[C@H](Cc2nc3nc(OC)ccc3[nH]2)C[C@H]1C(C)C | ? | ? | 16 | -20%[87.6 µM]
Cn1c(N2CCN(C(=O)C[C@H]3NC(=O)c4ccccc4NC3=O)CC2)nc2ccccc21 | i | 6% | 1 | -11%
Cc1ccc2[nH]c(=O)cc(C(=O)N3CCOC(CCCC(C)C)C3)c2c1 (stereo not given) | 28µM* | -14% | 9 | -19%
O=C(NCC1Cn2cccc2CN1Cc1ccccc1)Nc1ccccc1 (stereo not given) | · | 2% | -10 | -1%
CN(C)c1cccc(-c2n[nH]c3c2CC(=O)N(CC2CC2)C3)c1 | 20µM* | -4%[87.6 µM] | -4 | 17%[87.6 µM]
Cc1oc(-c2ccc3ccccc3c2)nc1CN1CCNC(=O)C1 | 28µM* | 26% | -16 | 140%
CC(=O)N1CCCC2(C1)CN(C)c1ccc(C(=O)NCCOc3ccccc3)cc12 (stereo not given) | 32µM* | 5%[87.6 µM] | -2 | -19%[87.6 µM]
COCC(=O)Nc1ccc(-c2c(C(C)C)nn(-c3cccc(F)c3)c2OC(C)=O)cc1 | i | -14% | 2 | 5%
CC(C)N1CNc2c(c(=O)[nH]c(=O)n2-c2cccc(Cl)c2)C1 | i | · | · | ·
Cc1ccccc1Cn1cc(-c2ccncc2)cc1C(=O)NC(C)c1ccccn1 (stereo not given) | 32µM* | -12% | 2 | 3%
COc1ccc(CN2CC(COc3ccc(OC)cc3)Oc3ncccc3C2=O)cc1 (stereo not given) | · | · | 3 | ·
COCC(=O)Nc1ccc(-c2c(-c3ccccc3OC)nn(-c3ccc(C)cc3)c2OC(C)=O)cc1 | 22µM* | 12% | 21 | 10%
Cn1cccc1CN1CCC2(CC1)CN(c1ncccn1)CC2CO (stereo not given) | 32µM* | -10% | 1 | -22%
O=C(C1CCCN1c1nc2ncccc2o1)N1CCOCC1 (stereo not given) | 28µM* | 7%[87.6 µM] | -5 | 8%[87.6 µM]
O=[N+]([O-])c1ccc(N/N=C/c2ccc(Br)cc2)cc1 | i | · | · | ·
CCc1noc(-c2cccn3c(CNC(=O)c4ccccc4C)nnc23)n1 | 28µM* | -8% | 4 | -18%
Cc1ccc(C(=O)N2CCCn3cc(-c4cccc(C#N)c4)nc32)cn1 | 28µM* | -9% | 14 | 31%
Cc1ncc(CO)c(CN2CCC3(CC2)Cc2ccccc2CNC3=O)c1O | 71µM* | -4% | 22 | 32%
O=C(NC1CCN(c2nc3ncccc3o2)CC1)c1ccccc1F | ? | -22% | -20 | 5%
O=C(c1cccc2[nH]ccc12)N1CCC(n2cc(-c3nc(-c4ccccc4)no3)nn2)C1 (stereo not given) | 25µM* | -27% | 6 | 6%
COc1cc2c(cc1OC)C(C[C@H]1CN(C(=O)Nc3ccc(F)cc3)CC[C@H]1CC(=O)O)=NCC2 | 28µM* | 5% | -7 | -8%
Cn1ccc2c(C(=O)NCCC(N)=O)nc(-c3cccc(CO)c3)cc21 | i | -4%[87.6 µM] | -2 | 1%[87.6 µM]
